# High-throughput results (PubChem)
# A selection: hits, their analogues and other compounds. The true share with any hit is near 1.7%.
# PfHsp40 rescue = restores yeast growth despite PfHsp40 toxicity | S. cerevisiae expressing PfHsp40, growth rescue, ATP luminescence | 0.68% of 340,000 active | growth rescue, % at 12.5 µM; in the data active means growth rescue above about 28%, passing the limit was not always enough;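 further: yeast W303a lacking pdr1 and pdr3 grown in galactose medium; growth measured after three days at 30 °C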
# SSB-PriA inh = blocks PriA binding to SSB C-terminal tail; 0.6% of 430,000 active; AlphaScreen SSBct-PriA binding, biotinylated peptide; inhibition, % at 33 µM; in the data active means inhibition mostly above about 37%, no sharp cut-off; inactive means mostly below about 20%;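 further: plate controls were negative control peptide for no effect and reference peptide for full effect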
# PrP 5UTR inh = suppresses PrP 5' UTR mRNA reporter expression; cell-based PrP 5' UTR mRNA reporter, plate reader; inhibition, % (concentration not given with the values); 0.35% of 340,000 active; AID 488862; in the data active means inhibition above about 52%; further: 0 = median of the neutral control wells
# BJeLR lethal = BJeLR cell viability loss | BJeLR (HRASV12) viability, CellTiter-Glo ATP luminescence, 48 h | inhibition, % (test concentration not listed) | 0.17% of 300,000 active; in the data active means inhibition above about 50%
# Y pestis TopoI = blocks Yersinia pestis topoisomerase I activity; Y. pestis Topo-I cleavage product accumulation, plate reader; 0.064% of 360,000 active; activity, % at 10 µM; in the data active means activity above about 50%, passing the limit was not always enough
# PrPC surface inh = cell surface PrPC inhibition, primary TR-FRET screen; P04156; TR-FRET read-out; inhibition, % at 13.8 µM; 0.43% of 370,000 active; in the data active means inhibition above about 24%; further: 0% = median of the test wells and 100% = reference compound wells
# * = called active by the depositor; nt = no result given; + = active, no number; ! = repeats disagree.
SMILES,PfHsp40 rescue,SSB-PriA inh,PrP 5UTR inh,BJeLR lethal,Y pestis TopoI,PrPC surface inh
CC1CCN(c2nc(N3CCCC3)c3n[nH]nc3n2)CC1,nt,-7,nt,nt,nt,nt
O=C(CCc1ccc(Oc2cc([N+](=O)[O-])cc([N+](=O)[O-])c2)cc1)N1CCCCCC1,1,39*,-13,1,23,-13
CN(C)S(=O)(=O)N1CCN(CCn2ccnc2-c2ccccc2)CC1,nt,-15,nt,nt,nt,nt
COc1ccc2nc(-c3ccc(Cl)c(NC(=O)C(C)(C)C)c3)cn2n1,nt,-16,nt,nt,nt,nt
Cc1ccc(-n2c(-c3nn(C)cc3Cl)n[nH]c2=S)cc1,0,4,-16,-4,-3,12
O=C1CCCc2c1ccc1ccccc21,29*,-11,-19,nt,4,-8
Oc1ccc(CNc2ccccc2F)c2cccnc12,39*,-7,20,-11,-8,-2
COc1ccc(-c2nnc3ccc(OCCNC(=O)C(C)(C)C)nn23)cc1,nt,-19,nt,nt,nt,nt
CCN1C(=O)c2cc(NC(=O)COC)ccc2Oc2ccccc21,nt,11,nt,nt,nt,nt
CC1CCCN(C(=O)c2ccc3c(c2NCCO)C(=O)c2ccccc2C3=O)C1 (stereo not drawn),0,64*,-11,4,4,-71
c1ccc2c(c1)ncn2CCOCCOCCn1cnc2ccccc21,3,9,-17,2,0,-3
O=C(c1ccoc1)N1CCC(CNC(=O)N2CCNC2=O)CC1,nt,-18,nt,nt,nt,nt
C/C(=N\Nc1ccc([N+](=O)[O-])cc1)c1ccco1,64*,nt,-77,6,-11,-21
CCCNc1nc(SCC)nc2c1cnn2CCNC(=O)CC(c1ccccc1)c1ccccc1,nt,-23,nt,nt,nt,nt
O=C(NC[C@H](Cc1cccc(F)c1)N1CCCC1=O)c1ccccc1,nt,-5,nt,nt,nt,nt
CC(C)(C)c1cc(-c2nc(N)nc(N)n2)c(O)c(C(C)(C)C)c1,225*,4,-11,nt,-3,0
CN=c1scc(-c2ccc(OC)cc2)n1N=C(C)c1cccnc1,nt,44*,nt,nt,nt,nt
O=C(Nc1c[nH]c2ccccc12)N1CCN(Cc2ccccc2)CC1,nt,-3,nt,nt,nt,nt
O=C(Nc1nc(-c2ccccn2)cs1)c1ncc(Cl)c(Cl)c1Cl,3,12,-11,0,-2,2
COc1cc(CNCCc2c[nH]c3ccccc23)ccc1OCc1ccc(F)cc1,-1,40*,-2,-8,-7,-11
Cc1cccc(C)c1NC(=O)Cn1c(C)nc2c(sc3ccccc32)c1=O,nt,-7,nt,nt,nt,nt
Cc1ccc(Cl)cc1S(=O)(=O)NCC(C)(O)c1cc2ccccc2s1 (stereo not drawn),nt,2,nt,nt,nt,nt
NS(=O)(=O)c1ccc(CCNC(=O)c2cc(-c3ccc(Br)cc3)nc3ccccc23)cc1,-1,3,-15,-6,24,2
COC(=O)Cc1cc(=O)n(-c2ccccc2)[nH]1,51*,-11,-11,-2,4,-4
Cc1ccc(C(=O)NCCN2C3=NC[C@H](Cc4ccc(O)cc4)N3C[C@H]2Cc2ccc(O)cc2)cc1Br,2,26,-3,-10,-4,4
SMILES,PfHsp40 rescue,SSB-PriA inh,PrP 5UTR inh,BJeLR lethal,Y pestis TopoI,PrPC surface inh
CCOC(=O)c1ccc(NC(=O)/C=C/c2cccs2)cc1,164*,-8,-71,-2,1,4
O=[N+]([O-])c1cc2oc3c(c2c(C=NCc2ccccc2)c1O)CCCC3,230*,4,-11,-7,3,-14
O=C(CSc1ncnc2c1cnn2-c1ccc(F)cc1)N1CCN(c2ccccc2)CC1,nt,-8,nt,nt,nt,nt
O=C(Nc1nnc(C2CCCO2)o1)c1cccc(Oc2ccccc2)c1 (stereo not drawn),nt,74*,nt,nt,nt,nt
COc1cc2c(cc1NC(=O)C(C)Sc1ccc(NC(C)=O)cc1)oc1ccccc12 (stereo not drawn),33*,3,-11,-5,20,22
COc1ccc(C)cc1NS(=O)(=O)c1ccc(-c2cnc(C3CC3)o2)cc1,1,-13,76*,58*,26,23
CN(C)CC1CSCCCN1C(=O)c1ccc(-n2cccc2)cc1 (stereo not drawn),nt,-2,nt,nt,nt,nt
Cc1cc(OC2CN(C(=O)C(C)(C)C)C2)cc(=O)o1,nt,-12,nt,nt,nt,nt
COc1ccc(OC)c(Nc2nc(CC(=O)NCc3ccncc3)cs2)c1,nt,12,nt,nt,nt,nt
Cc1ccccc1-n1c(CC2CCN(C(=O)c3c[nH]c(=O)c(Cl)c3)CC2)n[nH]c1=O,nt,-5,nt,nt,nt,nt
CN(C(=O)c1cccc(NC(=O)Cc2ccc(NC(=O)C3CCN(S(=O)(=O)c4cccc([N+](=O)[O-])c4)CC3)cc2)c1)C1CCCC1,120*,-12,-25,nt,25,-13
O=[N+]([O-])c1ccc(-[n+]2nc(-c3ccccc3)nn2-c2ccccc2)cc1,-1,101*,-4,8,-7,-30
O=C(NCCOc1ccccc1)N(CCc1ccccc1)Cc1ccccn1,nt,-13,nt,nt,nt,nt
Oc1ccc(CNc2ccccn2)c2cccnc12,nt,nt,nt,nt,nt,-8
Cc1ccc(C)c2sc(N(CCCn3ccnc3)C(=O)c3ccco3)nc12,nt,-20,nt,nt,nt,nt
COc1ccc(-c2cc(C(=O)NNC(=S)NC(=O)c3c(-c4ccccc4)noc3C)[nH]n2)cc1,287*,11,-29,-5,-3,-4
Cc1[nH]n(-c2ccccc2)c(=O)c1C=NNc1nncc(-c2ccccc2)n1,nt,97,nt,nt,nt,nt
COc1cc(/C=N/NC(=O)CSc2cccc3cccnc23)cc(OC)c1OC,nt,+,nt,nt,nt,nt
c1ccc(Oc2cccc(OCCCn3cncn3)c2)cc1,95*,-14,-18,-2,5,-1
CC(C)=CCc1c(O)c(CC=C(C)C)c2c(c1O)C(=O)CC(c1ccc(O)cc1)O2 (stereo not drawn),9,-14,-2,2,-16,-2
Cn1nc(Cc2cccc3ccccc23)c(C#N)c1N,1,-9,-16,0,-7,2
COc1ccc(C(=O)Nc2nnc(S(=O)(=O)N3CCC(C)CC3)s2)cc1OC,1,-11,-24,10,4,3
O=C(Nc1ccc(-c2ccc3nnc(-c4ccncc4)n3n2)cc1)c1ccc(F)cc1,nt,-21,nt,nt,nt,nt
O=S(=O)(Nc1ccc(-n2cccc2)cc1)c1ccc(Cl)c(Cl)c1,66*,-1,-34,-8,-8,-1
CC(C)(C)NC(=O)CSc1cccc2cccnc12,nt,41,nt,nt,nt,nt
SMILES,PfHsp40 rescue,SSB-PriA inh,PrP 5UTR inh,BJeLR lethal,Y pestis TopoI,PrPC surface inh
Cc1ccc(CNC(=O)C[C@@H]2Nc3cc(C)c(C)cc3NC2=O)cc1,nt,3,nt,nt,nt,nt
O=C(CC12CC3CC(CC(C3)C1)C2)Nc1nc(-c2ccccn2)cs1,nt,43,nt,nt,nt,nt
C=CCC1(O)C(=O)Nc2ccccc21 (stereo not drawn),55*,-13,-23,-3,8,-4
C[C@H](NC(=O)c1ccccc1)C(=O)Nc1nc(-c2ccccn2)cs1,-1,62*,1,-19,1,-3
CCNC(=S)N/N=C(\C)c1ccco1,-1,nt,-4,13,5,-1
CC(NC(=O)c1ccc(Br)cc1)c1ccc2c(c1)CCCC2 (stereo not drawn),137*,-11,-27,-19,5,-2
CC(C)(C)C1CCc2nc(NC(=O)Cc3cn4ccsc4n3)sc2C1 (stereo not drawn),1,-9,-45,3,62*,10
O=C(Nc1nc(-c2ccc(-c3ccccc3)cc2)cs1)C1=COCCO1,-2,-3,-35,14,8,7
O=C(NCC1CCN(c2ccccn2)CC1)Nc1ccc2c(c1)OCO2,nt,-2,nt,nt,nt,nt
